# Laboratory results taken from PubChem BioAssay AID1654 (Sanford-Burnham Center for Chemical Genomics, 2009).
# About 1,500 (0.52%) of roughly 290,000 compounds were called active. No stated cut-off is given here; in the data, active means inhibition above about 50%; inactive means the rest. Shown is part of a subset that was picked to be rich in actives.
# Molecular target: Dual specificity protein phosphatase 3 (Homo sapiens) (UniProt P51452)
# Test: VHR1 phosphatase inhibitors, primary screen, biochemical, absorbance, uHTS (AID 1654)
# [1] = recombinant VHR phosphatase, pNPP absorbance, at 13.3 µM, stronger effect = higher value
# Sequence of Dual specificity protein phosphatase 3 (Homo sapiens) (P51452 whole entry, looked up): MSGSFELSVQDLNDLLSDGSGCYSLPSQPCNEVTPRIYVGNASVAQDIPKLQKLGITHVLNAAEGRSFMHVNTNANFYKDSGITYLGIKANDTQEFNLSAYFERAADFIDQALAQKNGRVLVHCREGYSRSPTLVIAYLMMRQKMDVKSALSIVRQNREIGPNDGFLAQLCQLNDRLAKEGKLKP
compound,measurement,setting,value
CCOc1ccc(CN2CCN(Cc3ccc4cc(F)ccc4n3)CC2CCO)cc1 (stereo unspecified),inhibition,[1],6.4% (inactive)
Cc1cccc(C(=O)OCC(=O)Nc2ccc(F)cc2)c1,inhibition,[1],8% (inactive)
Cc1cc(C)nc(-n2ncc3c2CC(c2ccc(C(C)C)cc2)CC3=O)n1 (stereo unspecified),inhibition,[1],1.9% (inactive)
NC(=S)Nc1c(Cl)cccc1Cl,inhibition,[1],24.6% (inactive)
CSCCNC(=O)c1ccc2nc(Cc3ccccc3F)oc2c1,inhibition,"recombinant VHR phosphatase, pNPP absorbance; at 13.3 µM; stronger effect = higher value",63.9% (inactive)
same,inhibition,"recombinant VHR phosphatase, pNPP absorbance; measured here: average of confirmation repeats; at 13.3 µM; stronger effect = higher value",2.8%
Cc1ccc(NC2CCCN(C(=O)CCc3cn[nH]c3)C2)cc1C (stereo unspecified),inhibition,[1],-2.7% (inactive)
CCOc1cc(/C=N/NC(=O)OC)ccc1OCCSc1ccc(Cl)cc1,inhibition,[1],-3.8% (inactive)
CCOc1cc(/C=N/O)ccc1OCc1ccccc1F,inhibition,[1],-4.1% (inactive)
CC(=O)c1nn(-c2cccc(C(F)(F)F)c2)c(=O)[nH]c1=O,inhibition,[1],-9.5% (inactive)
CN(CCO)c1ccc(/C=N/Nc2nncc3ccccc23)cc1,inhibition,[1],18.2% (inactive)
O=C(Nc1ccc(OCC(=O)N2CCOCC2)cc1)c1cc(F)c(F)cc1Cl,inhibition,[1],25.5% (inactive)
O=C1COc2ccc(S(=O)(=O)Nc3ccc(OC(F)(F)F)cc3)cc2N1,inhibition,[1],-1.9% (inactive)
COc1ccccc1NC(=O)CSc1nc2sc3c(c2c(=O)n1-c1ccccc1)CCN(C)C3,inhibition,[1],9.1% (inactive)
Cc1ccc(-c2nc(SCC(=O)Nc3ccccc3OC(F)F)c3c(C)c(C(=O)O)sc3n2)cc1,inhibition,[1],113% (active)
Cc1ccc(C)c(SCc2nc3sc(C(=O)O)c(C)c3c(=O)[nH]2)c1,inhibition,[1],7.2% (inactive)
CCN(CC)c1ccc(/C=N/NC(=O)CNC(=O)c2cccs2)cc1,inhibition,[1],10.2% (inactive)
O=C1C(Cl)=C(N2CCOCC2)C(=O)N1c1ccccc1,inhibition,[1],29.6% (inactive)
COc1cccc2cc(C(=O)N(C)C)c(=O)oc12,inhibition,[1],18.2% (inactive)
Cc1cc(OC(=O)c2ccc(OC(C)C)cc2)c([N+](=O)[O-])c(=O)[nH]1,inhibition,[1],-18% (inactive)
Cn1c(SCc2ccc(F)cc2)nnc1-c1ccncc1,inhibition,[1],53% (active)
CC(C)c1ccc2c(c1)c(SC(C)(C)C)c(CC(C)(C)C(=O)O)n2Cc1ccc(Cl)cc1,inhibition,[1],-1.6% (inactive)
CCOC(=O)C1CCN(C(=O)COc2cccc3ccccc23)CC1,inhibition,[1],1.1% (inactive)
CN(CC(=O)NCc1ccc(Cl)cc1)S(=O)(=O)c1cccs1,inhibition,[1],21.4% (inactive)
CS(=O)(=O)C1=NN2C(=N)/C(=C\c3ccc(OCCOc4ccccc4)cc3)C(=O)N=C2S1,inhibition,[1],26.8% (inactive)
O=C(N1CCCCC1)N1CCN(C(=O)N2CCCCC2)CC1,inhibition,[1],17.7% (inactive)
C[C@H](NC(=O)C1CCN(S(=O)(=O)c2ccccc2)CC1)C(=O)NCc1ccccc1,inhibition,[1],52.3% (active)
O=C(O)c1cc(S(=O)(=O)N(Cc2ccccc2)c2ccccc2)ccc1Cl,inhibition,[1],10.4% (inactive)
O=C(Nc1ccc(S(=O)(=O)Nc2ccccn2)cc1)c1ccccc1,inhibition,[1],5.4% (inactive)
Cc1ccc(S(=O)(=O)N2CCC(C(=O)N[C@@H](C)C(=O)NCc3ccccc3)CC2)cc1,inhibition,[1],1.5% (inactive)
CCOC(=O)c1sc2nc(C)[nH]c(=O)c2c1C,inhibition,[1],21.7% (inactive)
O=C(/C=C/Nc1ccc(S(=O)(=O)Nc2cnc3ccccc3n2)cc1)c1cccnc1,inhibition,[1],16.5% (inactive)
CCc1ccc(NC(=O)CN2CCC(C(=O)c3ccc(OC)cc3)CC2)cc1,inhibition,[1],52% (active)
CN(C)CCCn1c(SCc2ccc(Cl)cc2)nnc1-c1ccncc1,inhibition,[1],24% (inactive)
O=C(O)C1CCC(CNS(=O)(=O)c2ccc(Br)cc2)CC1 (stereo unspecified),inhibition,[1],13.3% (inactive)
COc1cc(/C=C2\C(=N)N3N=C(CC(=O)N4CCOCC4)SC3=NC2=O)cc(OC)c1OC,inhibition,[1],-15.7% (inactive)
CC1CCCCC1NC(=O)c1cn(C)c2ccc(S(=O)(=O)N3CCOCC3)cc2c1=O (stereo unspecified),inhibition,[1],5.7% (inactive)
CC(=O)Nc1ccc(NC(=O)CSc2nnnn2-c2ccccc2F)cc1,inhibition,[1],30% (inactive)
Cc1ccc2c(c1)N(CC(=O)N1CCCC(C)C1)C(=O)CO2 (stereo unspecified),inhibition,[1],7.4% (inactive)
Cc1nc(C)c(-c2nnc(-c3cccc(S(=O)(=O)N(C)C)c3)o2)cc1C(=O)NN,inhibition,[1],1% (inactive)
CCc1nnc(NC(=O)c2cccc(S(=O)(=O)N(C)c3ccc(OC)cc3)c2)s1,inhibition,[1],13.9% (inactive)
O=C(Nc1nnc(-c2ccc(Cl)cc2)o1)c1ccccc1Br,inhibition,[1],41.9% (inactive)
CCN(CC)c1ccc(NC(=O)CCc2nnc3ccc(N4CCCCC4)nn23)c(C)c1,inhibition,[1],56.7% (active)
Cc1c(Cl)cccc1NC(=S)NCC(O)c1ccccc1 (stereo unspecified),inhibition,[1],2.3% (inactive)
COC(=O)c1c(NC(=O)COc2ccc(Cl)cc2Cl)sc2c1CC(C)(C)NC2(C)C,inhibition,[1],7.7% (inactive)
CC(C)Oc1ccc(C(CC(=O)N2CCOCC2)C(C)C)cc1 (stereo unspecified),inhibition,[1],53% (active)
COC1=C(N2CCOCC2)C(=O)c2ccccc2C1=O,inhibition,[1],57.3% (active)
COCCN(C(=S)Nc1cccc(Cl)c1C)C(C)c1ccco1 (stereo unspecified),inhibition,[1],19.1% (inactive)
CSc1ncccc1C(=O)NC1CCCCCC1,inhibition,[1],21.8% (inactive)
Cc1ccc(C(NC(=O)N2CCCC2)C(Cl)(Cl)Cl)cc1F (stereo unspecified),inhibition,[1],51.3% (active)
Cn1c(SCC(=O)NC2CCCCC2)nnc1-c1cc2ccccc2o1,inhibition,[1],55.6% (active)
